# In the library only some 10% were active in any assay of this set; here they are far more common.
# HEK293 tox = Cytotoxic Profiling in HEK 293 Cell Line of Diverse Libraries Using Quantitative High-Throughput Screening; HEK 293 viability, ATP luminescence (CellTiter-Glo), 48-72 h; 94,000 compounds, 6.6% hits; Potency, µM (doses to about 115 µM), inactives show at the highest dose activity change, negative = cytotoxicity, actives largely listed as inhibitors; note: nearly all actives have a fitted effect of over 60% in size
#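 Read-out: CellTiter-Glo ATP luminescence. Cells: HEK 293, 250 cells/well. Exposure: 48 or 72 hr, 37 degree Celsius.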
# NPR1 antag = Natriuretic polypeptide receptor (hNpr1) antagonism - Primary qHTS; HEK293 hNpr1 GloSensor cGMP, ANP-stimulated luminescence; Potency, µM (titrated, usually from 46.3 µM), for inactives: at the highest dose activity change, negative = inhibition, most hits filed as inhibitors; AID 1347048, 2019; Atrial natriuretic peptide receptor 1 (Homo sapiens), P16066; 76,000 compounds, 1.6% hits; calls by dose curve; note: nearly all actives have a fitted effect of over 60% in size
#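 HEK293 cells stably expressing human Npr1 and cGMP GloSensor pGS-40F, loaded 2 h with 2% GloSensor reagent, given compound 30 min at room temperature. Luminescence read before and 20 min after 0.1 nM hNppA.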
# FLuc inh = Firefly luciferase inhibition profiling of diverse chemical library using quantitative high-throughput screening. Luciferin 4-monooxygenase (Photinus pyralis), P08659. purified P. pyralis luciferase, luminescence, biochemical. Potency, µM (titrated, usually from 115 µM), actives largely listed as inhibitors. 76,000 compounds, 2.5% hits; note: nearly all actives have a fitted effect of over 65% in size
# Target sequence (P08659 whole entry, looked up): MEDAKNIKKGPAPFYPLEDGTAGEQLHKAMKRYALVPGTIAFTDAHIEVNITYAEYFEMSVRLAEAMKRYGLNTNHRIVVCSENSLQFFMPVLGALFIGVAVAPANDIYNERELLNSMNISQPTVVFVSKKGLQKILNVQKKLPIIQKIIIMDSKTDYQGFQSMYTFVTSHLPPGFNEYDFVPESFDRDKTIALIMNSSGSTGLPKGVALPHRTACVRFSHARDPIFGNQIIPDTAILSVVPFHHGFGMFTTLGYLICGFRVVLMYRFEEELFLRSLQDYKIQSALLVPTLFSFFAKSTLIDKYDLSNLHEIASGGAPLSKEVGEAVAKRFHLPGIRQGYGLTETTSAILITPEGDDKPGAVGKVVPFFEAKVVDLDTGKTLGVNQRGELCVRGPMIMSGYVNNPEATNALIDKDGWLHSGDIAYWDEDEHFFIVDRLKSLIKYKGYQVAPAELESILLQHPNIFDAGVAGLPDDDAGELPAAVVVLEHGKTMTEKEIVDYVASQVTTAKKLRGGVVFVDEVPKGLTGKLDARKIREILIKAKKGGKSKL
#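 Biochemical qHTS: compound (6-point titration) added to 10uM D-luciferin plus 10uM ATP in Tris acetate pH 7.5 buffer with Mg, Tween-20 and BSA, then purified enzyme at 10nM; light output imaged.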
# NIH3T3 tox = Cytotoxic Profiling in NIH 3T3 Cell Line of Diverse Libraries Using Quantitative High-Throughput Screening; Potency, µM (highest dose often 96.7 µM), for the others: top-dose activity change, negative = cytotoxicity, actives largely listed as inhibitors; NIH 3T3 viability, CellTiter-Glo ATP luminescence, 48-72 h; 94,000 compounds, 4.3% hits; note: nearly all actives have a fitted effect of over 55% in size
#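 Cytotoxicity is measured as loss of cellular ATP: NIH 3T3 cells (400/well) are exposed to compound for 48 or 72 hr at 37 °C, then CellTiter-Glo luminescence is imaged after 10 min at room temperature.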
# GPT2 inh = Primary qHTS assay for inhibitors of Glutamate pyruvate transaminase 2 (GPT2) | Recombinant GPT2, coupled pyruvate oxidase/HRP Amplex Red fluorescence | Potency, µM (titrated, usually from 57.7 µM), for the others: top-dose activity change, negative = inhibition, usual class: inhibitors | Alanine aminotransferase 2 (Homo sapiens), Q8TD30 | AID 1671188, 2021 | 100,000 compounds, 0.25% hits; note: nearly all actives have a fitted effect of over 60% in size
#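 Fluorescence read-out: pyruvate from GPT2 turnover coupled to pyruvate oxidase, HRP and Amplex Red (0.2mM ThPP, 0.2U/mL PO and HRP, 50uM Amplex final). Substrates 250uM a-KG, 2mM L-alanine; enzyme 10ng/uL; 30 min RT.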
# * marks the source's active call; other numbers are inactive results; i = inactive; ? = inconclusive; / = no result shown; [ ] = another dose, or the depositor's remark. Unless noted, calls come from the whole dose curve; as a rule, active = well fitted curve in the direction sought with a large enough effect; inconclusive = small, poorly fitted or top-dose-only effect, or another doubt; inactive = no such curve, though single readings can be large; an effect the other way counts as inactive or inconclusive. % is set by controls: 0 for no effect and ±100 for the full control effect; potency is the fitted concentration of half-maximal effect.
SMILES,HEK293 tox,NPR1 antag,FLuc inh,NIH3T3 tox,GPT2 inh
O=C(Cc1ccc(F)cc1)N1CCC2(CC1)CC(=O)N(c1ccccc1)c1ccccc1O2,40µM*,-9%,i,40µM*,i
O=C(NCC1CCCCC1)c1nc2cccnc2n(C2CC2)c1=O,-3%[172 µM],/,/,-19%[138 µM],i
O=C(Cc1ccc(F)cc1)N1CCC2(C1)C(=O)N(CCc1ccccc1)c1ccccc12 (centres undefined),45µM*,16%,i,?,i
O=C1COc2ccc(-c3ccccc3F)nc2CN1Cc1ccccc1,?,-20%[70.6 µM],i,?,4%[88.5 µM]
COCCNC(=O)[C@H]1C[C@H](Oc2ccccc2)CN1Cc1cccc(C)c1,13µM*,0%,i,-24%,2%
O=C(NCCCc1ccccc1)c1cn2cc(-c3ccc(C(F)(F)F)cc3)sc2n1,?,/,/,?,-1%
c1cc(-c2cc(-c3ccncc3)c3cncn3c2)c2[nH]ccc2c1,100µM*,-24%[70.6 µM],?,40µM*,-22%[88.5 µM]
COCCNC(=O)C1CCCN1Cc1cccc(-c2ccc(C)c(Cl)c2)c1 (centres undefined),40µM*,/,/,35µM*,/
Cn1cc(-c2cn(C)c(=O)n3cc(CNc4ccccc4)nc23)cn1,-28%[172 µM],2%[70.6 µM],?,?,-5%[88.5 µM]
CN(C)c1cccc(NC(=O)c2ccc3c(c2)NC(C)(COc2ccccc2)CO3)c1 (centres undefined),?,-1%[70.6 µM],i,?,0%[88.5 µM]
Cc1cc(C)cc(NC(=O)c2ccc3c(c2)N(C)C2CCCCN2C3=O)c1 (centres undefined),?,-19%,?,?,i
CCC1Oc2ccc(NC(=O)c3ccc4c(c3)OCO4)cc2CN(Cc2ccc(F)cc2)C1=O (centres undefined),14µM*,-13%,?,?,i
O=C(NCc1cccs1)C1CCc2nc(N3CCN(C(=O)C4CCC4)CC3)sc2C1 (centres undefined),-18%,2%,i,-14%,i
Cc1cc(C)c(CNC(=O)c2nc(-c3ccc(F)cc3)cc3c2ccn3C(C)C)c(=O)[nH]1,50µM*,3%[70.6 µM],i,45µM*,i
CCCN1CCN(C(=O)c2ccc(-c3ccc(N4CCCCC4)nc3)cc2)CC1,?,-15%,?,?,i
COc1ccccc1CNC[C@H]1Cn2cc(-c3ccc(C)cc3)nc2CO1,100µM*,0%[70.6 µM],?,100µM*,-12%[88.5 µM]
O=C(C1CCCC1)N1CC2(CCN(C3CCCCC3)C2)Cc2ccccc21 (centres undefined),45µM*,/,/,?,i
O=C(OCc1ccccc1)N1CCC2(CC1)C(=O)NN=C2C1CC1,112µM*,-2%[70.6 µM],i,-11%[138 µM],1%[88.5 µM]
O=C(CN1CC2CC(C1)[C@H]1CCCC(=O)N1C2)N1CCN(c2cccc(Cl)c2)CC1 (some centres undefined),11%,3%,i,2%,i
COc1ccccc1OCCNC(=O)c1ccc2c(c1)C(O)CCCCCN2C (centres undefined),?,-13%,i,?,-16%
Cc1ccc(-c2cccc(CN3CCCC(NC(=O)Cc4cccc(Cl)c4)C3)c2)cc1Cl (centres undefined),i,/,/,-14%,i
CC(C)CCN1CCOc2cc([S+](=O)([O-])Nc3nncs3)ccc2C1,-12%[172 µM],0%[70.6 µM],i,32µM*,5%[88.5 µM]
Cc1nn(-c2ccccc2)c2c1C(C)N(C1CCCN([S+](=O)([O-])c3cccs3)C1)C2=O (centres undefined),2%,/,/,-10%,/
O=C1c2cnc(-c3cc4ccccc4o3)nc2OCCN1c1ccccc1,-87%[172 µM],0.28µM*,0.01µM*,-93%[138 µM],-4%[88.5 µM]
CCc1nc(NC(c2ccccc2)c2ccco2)c2cnn(C)c2n1 (centres undefined),40µM*,-4%,i,?,3%[11.5 µM]
SMILES,HEK293 tox,NPR1 antag,FLuc inh,NIH3T3 tox,GPT2 inh
CCN(CC1CCOCC1)C(=O)c1cc(COc2ccccc2F)[nH]n1,-11%,5%,i,-1%,-3%
CN(CCC(N)=O)Cc1ccccc1OCC(O)CN1CCc2ccccc2C1 (centres undefined),-10%,4%,i,?,-7%
C[C@]1(CO)[C@H]2Cc3sc(NC(=O)c4ccnc(Cl)c4)nc3[C@@H](CC(=O)NCc3ccco3)[C@]2(C)CC[C@H]1O,?,4%,i,?,2%
CC1(C(=O)NCC2CC2)CCCc2cnc(NCc3ccccc3)nc21 (centres undefined),?,-24%[70.6 µM],i,?,-16%[88.5 µM]
CCc1cccc(NC(=O)Cn2c(-c3ccc(F)cc3)nc(C)c(CCO)c2=O)c1,?,-11%,i,?,i
Cc1noc2c(N3CCN(Cc4ccccc4)CC3)cc(-c3cccnc3)nc12,63µM*,-17%[70.6 µM],i,?,?
COCCNc1cc(-c2cccc(C(F)(F)F)c2)nc2c(C)noc12,89µM*,0%[70.6 µM],i,?,4%[88.5 µM]
Cn1cccc1CN1CCC2(CC1)COc1ccccc1C(=O)N2,?,35%[70.6 µM],i,-16%[138 µM],i
Fc1ccc(-c2cc(CC3(NCc4ccco4)COC3)no2)cc1,89µM*,-15%[70.6 µM],i,?,-4%[88.5 µM]
CCCNC(=O)c1cccc2c1CCN2S(=O)(=O)c1ccccc1F,?,-25%,i,-19%,-13%
Cc1cc(C)c(CN2CCC3(Cc4ccccc4CNC3=O)C2)c(C)c1 (centres undefined),?,/,/,?,4%
O=C(NCc1ccccc1)c1nc2sccn2c1-c1ccncc1,112µM*,/,/,?,-23%[88.5 µM]
O=C1Nc2ccccc2C12CCN(S(=O)(=O)c1cccs1)C2 (centres undefined),89µM*,-4%[70.6 µM],i,?,4%[88.5 µM]
O=C(NC1CC1)C1CCCCN1Cc1ccc(-c2ccsc2)cc1 (centres undefined),?,/,/,79µM*,5%[88.5 µM]
O=C(NCc1cccs1)c1nc2sccn2c1-c1ccncc1,89µM*,/,/,?,i
Cc1nn(C)c(C)c1S(=O)(=O)N1CCCC(Cn2c(C3CC3)nc3cccnc32)C1 (centres undefined),1%,-1%,i,?,i
CCOc1ccccc1CN1CCC2(CCN(C(=O)C3CCCC3)CC2)Oc2ccccc21,35µM*,-12%,i,?,i
Cc1ccc(CN2CCCn3nc(C)c(-c4ccccc4-c4ccccc4)c32)o1,?,?,i,45µM*,-13%[88.5 µM]
O=C(O)Cn1ccc2cc(OCC3CCN(C(=O)OC4CCCC4)CC3)cnc21,i,-2%[70.6 µM],?,32µM*,4%[88.5 µM]

# Compound activity deposited in PubChem BioAssay by National Center for Advancing Translational Sciences (NCATS).
